Laboratory results published in PubChem BioAssay (EPA / NIEHS).
Where a structure was tested more than once in an assay, its records may differ in their call. Active and inactive are the calls of the source. The calls were made as follows: active = hit-call score of the fitted dose curve at least 0.9, where 1 is the maximum; inactive = score below 0.9.

Each molecule was assayed on C-C motif chemokine 2 (Homo sapiens) (UniProt P13500) (assay: BSK_KF3CT_MCP1: BioMAP Diversity Plus: KF3CT Assay for Monocyte Chemoattractant Protein 1 (MCP1/CCL2) Biomarker Activity (AID 2283073)). Conditions: primary human keratinocytes with fibroblasts; actives raise or lower the signal.
Method: BSK_KF3CT is a cell-based, multiplexed-readout assay that uses keratinocytes and foreskin fibroblasts, a human skin primary cell co-culture, with measurements taken at 24 hours after chemical dosing in a 96-well plate.BSK_KF3CT_MCP1 is an assay component measured in the BSK_KF3CT assay. It measures MCP-1 antibody related to regulation of gene expression using ELISA technology.Data from the assay component BSK_KF3CT_MCP1 was analyzed into 1 assay endpoint. This assay endpoint, BSK_KF3CT_MCP1, was analyzed with bidirectional fitting relative to DMSO as the negative control and baseline of activity. Using a type of binding reporter, gain or loss-of-signal activity can be used to understand changes in the signaling as they relate to the gene CCL2. Furthermore, this assay endpoint can be referred to as a primary readout, because this assay has produced multiple assay endpoints where this one serves a signaling function. To generalize the intended target to other relatable targets, this assay endpoint is annotated to the cytokine intended target family, where the subfamily is chemotactic factor.
The levels of cell surface (or secreted, indicated by the prefix "s") biomarker endpoints were measured by ELISA. Overt cytotoxicity to cells in confluent adherent cultures (all systems other than the BT system) was assessed by measuring total protein levels using sulforhodamine B (SRB) staining in parallel cultures at the time of biomarker measurements, indicated as SRB endpoints. For proliferation assays for adherent cell types, individual cell types are cultured at sub-confluence and relative cell numbers quantified by SRB staining at time points optimized for each system (48 h: 3C and CASM3C systems; 72 h: BT and HDF3CGF systems; 96 h: SAg system). SRB was performed by staining cells with 0.1% SRB after fixation with 10% TCA and reading wells at 560 nm.Viability and proliferation of PBMC (T cells) was quantified by Alamar Blue reduction for the SAg and BT systems. For PBMC viability (referred to as PBMC Cytotoxicity within the assay endpoint names), cells were plated (75,000/well in a 96-well plate) and then chemical samples added for 1 h before addition of activators, SEB and TSST-1 (20 ng/mL final concentration each). Cells were incubated for 90 h. Then, Alamar Blue (20 uL/well) (Invitrogen, Cat DAL1100) was added for 6 h, and the plates were read with a fluorescence microplate reader at 546/580 nm (excitation/emission). For PBMC proliferation, cells were plated and activated as above but incubated for only 16 h prior to addition of Alamar Blue. Plates were read after 6 h.

**Q.** How did the outcome turn out when `ClC1C(Cl)C(Cl)C(Cl)C(Cl)C1Cl` (stereo not given) was run?
**A.** The outcome was “inactive”.

**Q.** For `COC(=O)c1ccccc1S(=O)(=O)NC(=O)Nc1nc(C)nc(OC)n1`, which outcome is on record?
**A.** The outcome was “inactive”.

**Q.** For `COP(=S)(OC)Oc1ccc(SC)c(C)c1`, which outcome is on record?
**A.** The outcome was “inactive”.

**Q.** With `CC(C)(C)C(O)C(Oc1ccc(Cl)cc1)n1cncn1` (stereo not given) as the molecule, how does the outcome read?
**A.** The outcome was “inactive”.

**Q.** With `Clc1ccccc1-c1nnc(-c2ccccc2Cl)nn1` as the molecule, how does the outcome read?
**A.** Its outcome is “inactive”.

**Q.** `O=C(O)COc1ccc(Cl)cc1Cl` was tested. Which outcome did it give?
**A.** Its outcome is “inactive”.

**Q.** Which outcome does the source give for `COc1cc(OC)nc(NC(=O)NS(=O)(=O)c2cc(NC=O)ccc2C(=O)N(C)C)n1` here?
**A.** Its outcome is “inactive”.

**Q.** For `CNC(=O)/C=C(\C)OP(=O)(OC)OC`, which outcome is on record?
**A.** Its outcome is “inactive”.

**Q.** With `COP(=S)(OC)Oc1ccc([N+](=O)[O-])cc1` as the molecule, how does the outcome read?
**A.** The outcome was “inactive”.

**Q.** `O=S(=O)(O)C(F)(F)C(F)(F)C(F)(F)C(F)(F)C(F)(F)C(F)(F)C(F)(F)C(F)(F)F` was tested. Which outcome did it give?
**A.** Its outcome is “inactive”.

**Q.** And the AC50?
**A.** Its AC50 is 16.8 µM (active).

**Q.** With `O=C1c2ccccc2C(=O)N1SC(Cl)(Cl)Cl` as the molecule, how does the outcome read?
**A.** Its outcome is “inactive”.

**Q.** Which outcome does the source give for `O=C(NC(=O)c1c(F)cccc1F)Nc1ccc(OC(F)(F)C(F)OC(F)(F)F)c(Cl)c1` (stereo not given) here?
**A.** Its outcome is “inactive”.

**Q.** With `CN1CSC(=S)N(C)C1` as the molecule, how does the outcome read?
**A.** The outcome was “inactive”.

**Q.** `COC(=O)c1ccccc1S(=O)(=O)NC(=O)N(C)c1nc(C)nc(OC)n1` was tested. Which outcome did it give?
**A.** The outcome was “inactive”.

**Q.** `C[C@H]1[C@H](c2ccc(Cl)cc2)SC(=O)N1C(=O)NC1CCCCC1` was tested. Which outcome did it give?
**A.** Its outcome is “inactive”.

**Q.** Which outcome does the source give for `CNC(=O)Oc1cccc(N=CN(C)C)c1` here?
**A.** Its outcome is “inactive”.

**Q.** How did the outcome turn out when `O=[N+]([O-])c1c(Cl)c(Cl)c(Cl)c(Cl)c1Cl` was run?
**A.** Its outcome is “inactive”.

**Q.** `OCCOc1ccccc1` was tested. Which outcome did it give?
**A.** Its outcome is “inactive”.

**Q.** For `CCCN(CCOc1c(Cl)cc(Cl)cc1Cl)C(=O)n1ccnc1`, which outcome is on record?
**A.** The outcome was “inactive”.

**Q.** `Oc1cc(Cl)ccc1Oc1ccc(Cl)cc1Cl` was tested. Which AC50 did it give?
**A.** Its AC50 is 36.6 µM (active) [middle of 4 runs].

**Q.** With `CC(C)N(C(=O)COc1nnc(C(F)(F)F)s1)c1ccc(F)cc1` as the molecule, how does the outcome read?
**A.** The outcome was “inactive”.

**Q.** Which outcome does the source give for `CCOCN(C(=O)CCl)c1c(C)cccc1CC` here?
**A.** The outcome was “inactive”.

**Q.** `CCc1ccc(C(=O)NN(C(=O)c2cc(C)cc(C)c2)C(C)(C)C)cc1` was tested. Which outcome did it give?
**A.** Its outcome is “inactive”.

**Q.** For `CCOC1Oc2ccc(OS(C)(=O)=O)cc2C1(C)C` (stereo not given), which outcome is on record?
**A.** The outcome was “inactive”.

**Q.** How did the outcome turn out when `O=[N+]([O-])/N=C1\NCCN1Cc1ccc(Cl)nc1` was run?
**A.** The outcome was “inactive”.

**Q.** How did the AC50 turn out when `CNC(=O)Oc1ccccc1OC(C)C` was run?
**A.** Its AC50 is 0.147 µM (active).

**Q.** For `COP(=O)(OC)OC=C(Cl)Cl`, which outcome is on record?
**A.** Its outcome is “inactive”.

**Q.** How did the outcome turn out when `C#CCN1C(=O)COc2cc(F)c(N3C(=O)C4=C(CCCC4)C3=O)cc21` was run?
**A.** The outcome was “inactive”.

**Q.** `CCC(C)(C)C(=O)OC1=C(c2ccc(Cl)cc2Cl)C(=O)OC12CCCCC2` was tested. Which AC50 did it give?
**A.** The AC50 was 31.4 µM (active).

**Q.** How did the outcome turn out when `CC(C)OC(=O)Nc1cccc(Cl)c1` was run?
**A.** The outcome was “inactive”.

**Q.** `O=C(Nc1ccccc1)Nc1cnns1` was tested. Which outcome did it give?
**A.** Its outcome is “inactive”.

**Q.** `O=C(O)C(F)(F)C(F)(F)C(F)(F)C(F)(F)C(F)(F)C(F)(F)C(F)(F)F` was tested. Which outcome did it give?
**A.** Its outcome is “inactive”.

**Q.** Which AC50 does the source give for `CCS(=O)(=O)c1cccnc1S(=O)(=O)NC(=O)Nc1nc(OC)cc(OC)n1` here?
**A.** Its AC50 is 0.202 µM (active).

**Q.** For `COC(=O)c1ccccc1CS(=O)(=O)NC(=O)Nc1nc(OC)cc(OC)n1`, which outcome is on record?
**A.** The outcome was “inactive”.

**Q.** How did the outcome turn out when `CCOc1nc(NC)nc(NC(=O)NS(=O)(=O)c2ccccc2C(=O)OC)n1` was run?
**A.** Its outcome is “inactive”.

**Q.** Which outcome does the source give for `Cc1[nH]c(=O)n(C(C)(C)C)c(=O)c1Cl` here?
**A.** The outcome was “inactive”.

**Q.** For `CCN(CC)C(=O)SCc1ccc(Cl)cc1`, which outcome is on record?
**A.** The outcome was “inactive”.

**Q.** With `CC[C@H](C)[C@H]1O[C@]2(C=C[C@@H]1C)C[C@@H]1C[C@@H](C/C=C(\C)[C@@H](O[C@H]3C[C@H](OC)[C@@H](O[C@H]4C[C@H](OC)[C@@H](O)[C@H](C)O4)[C@H](C)O3)[C@@H](C)/C=C/C=C3\CO[C@@H]4[C@H](O)C(C)=C[C@@H](C(=O)O1)[C@]34O)O2` (tested in a mixture with another compound) as the molecule, how does the AC50 read?
**A.** The AC50 was 7.59 µM (active).

**Q.** `CCC(C)(NC(=O)c1cc(Cl)c(C)c(Cl)c1)C(=O)CCl` (stereo not given) was tested. Which AC50 did it give?
**A.** The AC50 was 15.9 µM (active).
